In PubChem BioAssay (EPA / NIEHS):
Results filed as inconclusive are left out. Calls of active or inactive are those of the source. The calls were made as follows, unless noted: active = hit-call score of the fitted dose curve at least 0.9, where 1 is the maximum; inconclusive = response in the unintended direction; inactive = score below 0.9.

Experiments:
[1] = target: Retinoic acid receptor alpha (Homo sapiens) (UniProt P10276); assay: ATG_DR5_RAR_CIS: Attagene CIS-FACTORIAL HepG2 Assay for human Retinoic Acid Receptor Alpha (RARE), DR5 submotif (AID 2282934; active = hit-call score of the fitted dose curve at least 0.9, where 1 is the maximum; inactive = score below 0.9); details: HepG2 Attagene cis-factorial RARE DR5 reporter, mRNA; actives raise or lower the signal
Sequence of Retinoic acid receptor alpha (Homo sapiens) (P10276 whole entry, looked up): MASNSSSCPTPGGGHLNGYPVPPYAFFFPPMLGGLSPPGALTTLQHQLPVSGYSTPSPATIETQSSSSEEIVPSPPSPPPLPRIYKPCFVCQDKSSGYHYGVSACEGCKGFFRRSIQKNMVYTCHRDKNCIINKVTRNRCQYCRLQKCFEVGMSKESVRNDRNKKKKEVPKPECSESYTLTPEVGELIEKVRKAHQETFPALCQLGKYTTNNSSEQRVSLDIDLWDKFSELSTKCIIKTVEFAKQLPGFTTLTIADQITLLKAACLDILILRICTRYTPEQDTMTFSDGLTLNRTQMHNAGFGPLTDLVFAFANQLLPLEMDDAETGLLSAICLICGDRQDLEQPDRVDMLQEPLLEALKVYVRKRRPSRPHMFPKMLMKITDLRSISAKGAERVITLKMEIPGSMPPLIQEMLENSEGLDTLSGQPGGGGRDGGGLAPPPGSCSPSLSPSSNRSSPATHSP
In short: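 Transfected HepG2 reporter cells are exposed to chemicals for 24 h. Then RNA is extracted and the DR5 element reporter transcript is measured by RT-PCR and capillary electrophoresis, with bidirectional curve fitting relative to DMSO.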

[2] = ATG_GRE_CIS: Attagene CIS-FACTORIAL HepG2 Assay for human Glucocorticoid Response Elements (GRE) (AID 2282947; active = hit-call score of the fitted dose curve at least 0.9, where 1 is the maximum; inactive = score below 0.9); details: HepG2 GRE cis-reporter, Attagene multiplex mRNA; actives raise or lower the signal
In short: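 Cells (HepG2) bearing transfected cis-promoter reporter transcription units were treated with chemical for 24 hours. Reporter mRNA was measured via RT-PCR with capillary electrophoresis, and activity was fitted in both directions relative to DMSO.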

[3] = ATG_VDRE_CIS: Attagene CIS-FACTORIAL HepG2 Assay for human Vitamin D Receptor Element (VDRE) (AID 2282968; active = hit-call score of the fitted dose curve at least 0.9, where 1 is the maximum; inactive = score below 0.9); details: HepG2 VDRE cis-reporter transcription, actives raise or lower the signal
In short: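 Steps: transfect HepG2 with multiple reporter transcription units; dose chemicals 24 h; isolate RNA; RT-PCR; label with 6-FAM primer extension; HpaI digest; capillary electrophoresis. Curves fitted both directions against DMSO.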

[4] = target: Oxysterols receptor LXR-alpha (Homo sapiens) (UniProt Q13133); assay: ATG_LXRa_TRANS: Attagene TRANS-FACTORIAL HepG2 Assay for human Liver X Receptor alpha (LXRa) (AID 2282980); details: HepG2 Attagene TRANS reporter, LXRa transactivation
Sequence of Oxysterols receptor LXR-alpha (Homo sapiens) (Q13133 whole entry, looked up, the tested form may be a part): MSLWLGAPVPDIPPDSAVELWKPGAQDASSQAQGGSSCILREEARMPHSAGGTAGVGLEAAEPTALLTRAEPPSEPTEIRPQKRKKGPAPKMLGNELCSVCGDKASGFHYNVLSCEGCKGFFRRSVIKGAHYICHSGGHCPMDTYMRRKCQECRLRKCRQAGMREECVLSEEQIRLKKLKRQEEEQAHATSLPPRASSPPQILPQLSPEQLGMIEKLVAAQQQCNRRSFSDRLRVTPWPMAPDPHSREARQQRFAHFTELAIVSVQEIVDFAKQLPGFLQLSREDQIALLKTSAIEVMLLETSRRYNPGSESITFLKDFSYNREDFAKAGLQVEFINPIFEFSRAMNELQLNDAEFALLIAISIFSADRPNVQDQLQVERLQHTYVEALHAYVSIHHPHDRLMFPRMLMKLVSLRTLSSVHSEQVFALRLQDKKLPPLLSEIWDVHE
In short: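 HepG2 cells transiently transfected with GAL4-UAS reporter units for chimeric NR-Gal4 proteins, exposed to chemicals for 24 h. Reporter mRNA quantified by RT-PCR and capillary electrophoresis; gain of signal fitted relative to DMSO.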

[5] = ATG_M_06_TRANS: Attagene TRANS-FACTORIAL HepG2 Assay for M06 Transcription Factor (Internal Marker) (AID 2282983); details: HepG2 Attagene TRANS M06 internal marker reporter
In short: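 mRNA levels of a reporter transcript, quantified as FAM fluorescence on capillary electrophoresis, served as readout. HepG2 cells expressing exogenous GAL4-chimera reporter constructs were exposed for 24 h. Gain of signal over DMSO was evaluated.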

[6] = target: human Peroxisome Proliferator-activated Receptor alpha (PPARa), PPARA (gene 5465) (UniProt Q07869); assay: ATG_PPARa_TRANS: Attagene TRANS-FACTORIAL HepG2 Assay for human Peroxisome Proliferator-activated Receptor alpha (PPARa) (AID 2283001)
Sequence of human Peroxisome Proliferator-activated Receptor alpha (PPARa), PPARA (gene 5465) (Q07869 whole entry, looked up): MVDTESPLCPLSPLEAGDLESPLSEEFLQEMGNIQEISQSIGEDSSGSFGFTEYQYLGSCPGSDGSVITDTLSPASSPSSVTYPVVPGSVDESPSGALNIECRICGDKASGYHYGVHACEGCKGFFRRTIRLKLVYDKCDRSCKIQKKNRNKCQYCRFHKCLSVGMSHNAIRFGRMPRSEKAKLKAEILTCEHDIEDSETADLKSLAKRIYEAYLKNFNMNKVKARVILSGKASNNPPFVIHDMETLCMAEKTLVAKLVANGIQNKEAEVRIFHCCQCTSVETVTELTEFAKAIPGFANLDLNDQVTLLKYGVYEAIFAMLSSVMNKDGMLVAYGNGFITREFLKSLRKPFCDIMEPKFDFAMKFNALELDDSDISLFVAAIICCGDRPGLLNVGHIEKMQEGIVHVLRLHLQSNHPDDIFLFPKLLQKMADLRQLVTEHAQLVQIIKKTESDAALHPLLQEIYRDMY
In short: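 Cells (HepG2) are transfected with multiple reporter transcription units, exposed to chemical for 24 h, then total RNA is reverse-transcribed and amplified. Labelled products are quantified by capillary electrophoresis; induction is referenced to DMSO.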

[7] = target: human RAR-related Orphan Receptor beta (RORb), RORB (gene 6096) (UniProt Q92753); assay: ATG_RORb_TRANS: Attagene TRANS-FACTORIAL HepG2 Assay for human RAR-related Orphan Receptor beta (RORb) (AID 2283010)
Sequence of human RAR-related Orphan Receptor beta (RORb), RORB (gene 6096) (Q92753 whole entry, looked up, the tested form may be a part): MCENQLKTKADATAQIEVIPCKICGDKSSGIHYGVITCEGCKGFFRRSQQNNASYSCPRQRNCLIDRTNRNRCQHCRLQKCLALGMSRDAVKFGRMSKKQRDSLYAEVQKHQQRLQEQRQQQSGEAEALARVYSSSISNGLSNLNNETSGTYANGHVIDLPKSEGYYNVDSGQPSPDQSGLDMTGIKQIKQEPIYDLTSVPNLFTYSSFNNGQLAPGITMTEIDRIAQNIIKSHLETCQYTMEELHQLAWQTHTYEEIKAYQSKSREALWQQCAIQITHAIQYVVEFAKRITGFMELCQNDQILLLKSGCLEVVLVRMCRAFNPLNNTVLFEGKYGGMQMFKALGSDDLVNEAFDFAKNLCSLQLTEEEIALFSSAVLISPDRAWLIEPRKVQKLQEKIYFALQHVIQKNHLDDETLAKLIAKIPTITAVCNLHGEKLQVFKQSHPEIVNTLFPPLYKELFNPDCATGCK
In short: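 Read-out is reporter mRNA induction, quantified by RT-PCR with fluorescent capillary electrophoresis, 24 h post-dose in transiently transfected HepG2 expressing exogenous NR-Gal4 chimera. Activity fitted upward versus DMSO.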

[8] = target: human Vitamin D Receptor (VDR), VDR (gene 7421) (UniProt P11473); assay: ATG_VDR_TRANS: Attagene TRANS-FACTORIAL HepG2 Assay for human Vitamin D Receptor (VDR) (AID 2283022)
Sequence of human Vitamin D Receptor (VDR), VDR (gene 7421) (P11473 whole entry, looked up, the tested form may be a part): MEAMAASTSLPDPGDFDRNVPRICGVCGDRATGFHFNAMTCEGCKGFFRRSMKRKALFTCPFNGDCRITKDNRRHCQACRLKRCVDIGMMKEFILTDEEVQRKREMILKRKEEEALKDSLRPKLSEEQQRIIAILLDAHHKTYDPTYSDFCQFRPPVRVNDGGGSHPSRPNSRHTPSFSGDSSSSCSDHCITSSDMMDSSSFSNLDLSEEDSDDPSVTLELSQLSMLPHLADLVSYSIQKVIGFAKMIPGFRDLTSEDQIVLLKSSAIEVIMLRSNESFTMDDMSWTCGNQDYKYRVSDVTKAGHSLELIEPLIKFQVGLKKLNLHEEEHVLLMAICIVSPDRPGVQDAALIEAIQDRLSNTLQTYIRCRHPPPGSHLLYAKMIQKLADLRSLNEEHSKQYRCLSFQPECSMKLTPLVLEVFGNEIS
In short: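 HepG2 cells were transiently transfected with GAL4-UAS reporter units and a chimeric VDR-Gal4 construct, then dosed for 24 hours. Reporter mRNA was quantified by RT-PCR, fluorescent labeling, HpaI digestion and capillary electrophoresis; gain of signal analysed vs DMSO.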

[9] = TOX21_p53_BLA_p3_viability: Viability Assessment in the Tox21 HCT-116 p53 Agonism Beta-lactamase Assay, Phase 3 (AID 2283593);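 also: cells exposed to compound for 16 h before reading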
In short: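 HCT-116 cells (4000/well) rested 5 h at 37C, then got DMSO compounds by pin tool (217-fold dilution) for 16 h at 37C, 5% CO2. After the bla read, CellTiter-Glo was added and luminescence read at 30 min, room temperature.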

[10] = CCTE_Harrill_HTTr_Viability_MCF7: CCTE's 6-hour Cell Viability Assessment for the High-Throughput Transcriptomics (HTTr) Platform, in MCF-7 cells cultured in DMEM + 10% fetal bovine serum, Harrill Lab (AID 2284010; active = hit-call score of the fitted dose curve at least 0.9, where 1 is the maximum; inactive = score below 0.9)
In short: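 Propidium iodide exclusion, imaged by high-content analysis, gauged viability after a six-hour exposure across eight concentrations. Cells were MCF-7 grown in DMEM with 10% fetal bovine serum; fits run in both directions against DMSO.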

[11] = CCTE_Harrill_HTTr_Apoptosis_MCF7: CCTE's 6-hour Apoptosis Assessment for the High-Throughput Transcriptomics (HTTr) Platform, in MCF-7 cells cultured in DMEM + 10% fetal bovine serum, Harrill Lab (AID 2284011; active = hit-call score of the fitted dose curve at least 0.9, where 1 is the maximum; inactive = score below 0.9)
In short: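 MCF-7 cells in DMEM + 10% FBS exposed 6 h to chemicals over an eight-point dilution series. Caspase-3/7 activation imaged by high-content CellEvent Green staining; fitted bidirectionally versus DMSO.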

[12] = target: Oxysterols receptor LXR-beta (Homo sapiens) (UniProt P55055); assay: ATG_LXRb_TRANS: Attagene TRANS-FACTORIAL HepG2 Assay for human Liver X Receptor beta (LXRb) (AID 2282981); details: HepG2 Attagene TRANS GAL4-LXRb reporter, mRNA
Sequence of Oxysterols receptor LXR-beta (Homo sapiens) (P55055 whole entry, looked up, the tested form may be a part): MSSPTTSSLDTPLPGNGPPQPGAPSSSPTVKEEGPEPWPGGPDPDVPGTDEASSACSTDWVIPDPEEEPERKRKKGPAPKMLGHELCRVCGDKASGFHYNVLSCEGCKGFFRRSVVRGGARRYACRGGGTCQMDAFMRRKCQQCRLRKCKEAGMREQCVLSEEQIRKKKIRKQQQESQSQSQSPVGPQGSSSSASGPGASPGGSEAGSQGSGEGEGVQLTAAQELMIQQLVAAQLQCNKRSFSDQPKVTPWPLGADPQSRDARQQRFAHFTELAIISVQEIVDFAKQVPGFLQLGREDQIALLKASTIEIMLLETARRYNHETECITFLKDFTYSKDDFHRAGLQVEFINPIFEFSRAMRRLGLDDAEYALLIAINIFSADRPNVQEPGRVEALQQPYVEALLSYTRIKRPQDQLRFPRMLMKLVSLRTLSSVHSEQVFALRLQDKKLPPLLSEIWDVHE
In short: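 Measures induction of a Gal4-driven reporter transcript in HepG2 cells expressing an exogenous LXRb-Gal4 fusion. Cells are exposed to compound for 24 h before RNA isolation and RT-PCR with capillary electrophoresis detection.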

[13] = ATG_PBREM_CIS: Attagene CIS-FACTORIAL HepG2 Assay for human Phenobarbital-responsive Enhancer Module (PBREM) (AID 2282955; active = hit-call score of the fitted dose curve at least 0.9, where 1 is the maximum; inactive = score below 0.9); details: HepG2 PBREM cis-reporter, Attagene multiplexed transcription; actives raise or lower the signal
In short: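 Reporter mRNA read by RT-PCR, 6-FAM primer extension, HpaI digestion and capillary electrophoresis. Transfected HepG2 cells, 24 h compound exposure. Gain or loss of signal fitted bidirectionally relative to DMSO baseline.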

[14] = ATG_PPRE_CIS: Attagene CIS-FACTORIAL HepG2 Assay for human Peroxisome Proliferator-activated Response Element (PPRE) (AID 2282958; active = hit-call score of the fitted dose curve at least 0.9, where 1 is the maximum; inactive = score below 0.9); details: HepG2 PPRE cis-element reporter, Attagene transcription factor profiling; actives raise or lower the signal
In short: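 Read-out: fluorescent reporter mRNA fragments resolved by capillary electrophoresis after RT-PCR. HepG2 cells carried transiently transfected PPRE-driven cis reporter constructs and were dosed for 24 h; gain or loss of signal fitted relative to DMSO.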

[15] = target: Nuclear receptor subfamily 1 group I member 3 (Homo sapiens) (UniProt Q14994); assay: ATG_CAR_TRANS: Attagene TRANS-FACTORIAL HepG2 Assay for human Constitutive Androstane Receptor (CAR) (AID 2282969); details: HepG2 Attagene TRANS-FACTORIAL CAR reporter;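 also: activators raise reporter mRNA above DMSO so AC50 marks induction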
Sequence of Nuclear receptor subfamily 1 group I member 3 (Homo sapiens) (Q14994 whole entry, looked up, the tested form may be a part): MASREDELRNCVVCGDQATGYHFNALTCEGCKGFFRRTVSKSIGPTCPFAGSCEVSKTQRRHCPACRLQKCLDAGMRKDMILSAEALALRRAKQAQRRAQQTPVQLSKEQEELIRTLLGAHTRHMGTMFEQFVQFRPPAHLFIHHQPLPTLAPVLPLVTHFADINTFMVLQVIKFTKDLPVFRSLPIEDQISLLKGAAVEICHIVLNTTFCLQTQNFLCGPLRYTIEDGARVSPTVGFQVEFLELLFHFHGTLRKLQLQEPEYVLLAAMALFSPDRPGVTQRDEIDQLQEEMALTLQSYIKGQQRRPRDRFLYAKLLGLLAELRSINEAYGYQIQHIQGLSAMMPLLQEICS
In short: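 Steps: transient transfection of HepG2 with multiple GAL4-UAS reporter units; 24 h compound incubation; RNA isolation, RT-PCR, 6-FAM primer extension, HpaI digest; capillary electrophoresis. Gain-of-signal relative to DMSO negative control.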

[16] = target: Glucocorticoid receptor (Homo sapiens) (UniProt P04150); assay: ATG_GR_TRANS: Attagene TRANS-FACTORIAL HepG2 Assay for human Glucocorticoid Receptor (GR) (AID 2282978); details: HepG2 Attagene TRANS GR reporter, mRNA transcription;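 also: activators score as hits since higher reporter transcript over DMSO is fitted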
Sequence of Glucocorticoid receptor (Homo sapiens) (P04150 whole entry, looked up, the tested form may be a part): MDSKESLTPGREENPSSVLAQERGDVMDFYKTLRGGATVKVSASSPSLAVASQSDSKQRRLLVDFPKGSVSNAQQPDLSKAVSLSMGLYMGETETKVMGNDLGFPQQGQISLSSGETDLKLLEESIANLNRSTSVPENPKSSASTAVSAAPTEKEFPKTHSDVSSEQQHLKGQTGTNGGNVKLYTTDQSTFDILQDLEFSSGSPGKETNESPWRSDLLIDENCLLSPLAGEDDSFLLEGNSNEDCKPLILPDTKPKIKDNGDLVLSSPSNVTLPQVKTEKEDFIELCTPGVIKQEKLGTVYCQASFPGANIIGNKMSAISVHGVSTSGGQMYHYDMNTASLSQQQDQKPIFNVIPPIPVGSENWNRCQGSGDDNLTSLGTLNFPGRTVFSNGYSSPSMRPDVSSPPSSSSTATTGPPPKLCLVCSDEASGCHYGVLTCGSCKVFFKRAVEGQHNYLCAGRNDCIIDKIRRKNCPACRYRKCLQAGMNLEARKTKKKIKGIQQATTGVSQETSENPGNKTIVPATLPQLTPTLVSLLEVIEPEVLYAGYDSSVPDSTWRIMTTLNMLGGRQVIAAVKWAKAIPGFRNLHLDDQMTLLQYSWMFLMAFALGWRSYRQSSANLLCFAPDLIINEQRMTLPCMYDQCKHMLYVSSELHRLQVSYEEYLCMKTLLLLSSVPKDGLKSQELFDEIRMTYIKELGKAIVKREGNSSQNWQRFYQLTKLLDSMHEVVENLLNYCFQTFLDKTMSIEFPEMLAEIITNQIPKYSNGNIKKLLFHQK
In short: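 Transient MRTU transfection of HepG2 (GAL4-UAS reporters, exogenous NR-GAL4 chimeras), 24 h dosing. Readout: reporter transcript via RT-PCR + capillary electrophoresis fluorescence. Positive direction vs DMSO baseline.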

[17] = target: human Peroxisome Proliferator-activated Receptor delta (PPARd), PPARD (gene 5467) (UniProt Q03181); assay: ATG_PPARd_TRANS: Attagene TRANS-FACTORIAL HepG2 Assay for human Peroxisome Proliferator-activated Receptor delta (PPARd) (AID 2283002)
Sequence of human Peroxisome Proliferator-activated Receptor delta (PPARd), PPARD (gene 5467) (Q03181 whole entry, looked up, the tested form may be a part): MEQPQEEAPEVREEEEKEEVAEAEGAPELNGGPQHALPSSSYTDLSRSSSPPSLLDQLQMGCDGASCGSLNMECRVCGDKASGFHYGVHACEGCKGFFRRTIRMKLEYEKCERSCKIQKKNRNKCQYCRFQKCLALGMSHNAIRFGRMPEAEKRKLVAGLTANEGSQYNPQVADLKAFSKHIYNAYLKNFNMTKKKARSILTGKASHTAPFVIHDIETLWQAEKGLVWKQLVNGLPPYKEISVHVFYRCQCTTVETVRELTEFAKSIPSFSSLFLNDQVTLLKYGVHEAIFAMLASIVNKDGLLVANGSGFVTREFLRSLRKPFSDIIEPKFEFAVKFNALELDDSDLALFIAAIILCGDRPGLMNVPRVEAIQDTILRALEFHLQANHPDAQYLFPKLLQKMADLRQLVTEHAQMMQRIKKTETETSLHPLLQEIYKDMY
In short: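 Measured quantity: GAL4-UAS reporter transcript induction in HepG2 after 24 h chemical dosing, with NR-Gal4 chimeras supplied by transient transfection. Detection by RT-PCR and capillary electrophoresis; upward fit against DMSO.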

[18] = ACEA_ER_AUC_viability: ACEA Biosciences xCELLigence Real-Time Cell Analysis on Estrogen Receptor Agonism for Viability (AID 2283782);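 also: hit means loss of impedance signal meaning reduced cell growth or viability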
In short: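 Continuous-exposure impedance cell analysis uses T-47D cells in charcoal-stripped serum, eight 1:4 dilutions topping at 100 uM final, biological duplicate. Area under the growth curve at 80 h is fitted against DMSO baseline.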

[19] = ATG_M_19_TRANS: Attagene TRANS-FACTORIAL HepG2 Assay for M19 Transcription Factor (Internal Marker) (AID 2282974); details: HepG2 Attagene TRANS-FACTORIAL M19 internal marker reporter
In short: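 24 h chemical exposure of transiently transfected HepG2 (MRTU library). RNA → oligo(dT) RT → PCR → 6-FAM labelling → HpaI cut → CE fluorescence. Positive-direction fit vs DMSO baseline; background internal-marker readout.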

[20] = target: Estrogen-related receptor gamma (Homo sapiens) (UniProt P62508); assay: ATG_ERRg_TRANS: Attagene TRANS-FACTORIAL HepG2 Assay for human Estrogen-Related Receptor gamma (ERRg) (AID 2282977); details: HepG2 Attagene TRANS reporter, ERRg transactivation;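 also: hits increase reporter signal over DMSO so potencies reflect activators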
Sequence of Estrogen-related receptor gamma (Homo sapiens) (P62508 whole entry, looked up, the tested form may be a part): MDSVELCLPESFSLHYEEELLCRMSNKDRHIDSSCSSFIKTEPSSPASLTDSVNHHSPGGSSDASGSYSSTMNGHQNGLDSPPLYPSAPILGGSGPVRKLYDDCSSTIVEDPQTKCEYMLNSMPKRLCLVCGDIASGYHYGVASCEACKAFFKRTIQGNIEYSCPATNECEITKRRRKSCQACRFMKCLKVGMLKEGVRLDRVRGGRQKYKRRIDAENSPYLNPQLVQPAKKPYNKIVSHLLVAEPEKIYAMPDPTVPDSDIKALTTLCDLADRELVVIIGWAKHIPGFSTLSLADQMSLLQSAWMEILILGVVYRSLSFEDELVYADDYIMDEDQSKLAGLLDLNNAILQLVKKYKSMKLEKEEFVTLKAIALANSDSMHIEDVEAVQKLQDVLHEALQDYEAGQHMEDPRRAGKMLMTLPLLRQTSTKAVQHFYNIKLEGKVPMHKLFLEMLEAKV
In short: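 Exogenous NR-Gal4 chimera activity measured as reporter transcript induction after 24 h in transiently transfected HepG2 cells. RNA reverse-transcribed, PCR-amplified, 6-FAM-labelled and resolved by capillary electrophoresis; increase over DMSO baseline.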

Measured: AC50

CCc1cc(C(N)=S)ccn1
inactive: [1] | [2] | [3] | [4] | [5] | [6] | [7] | [8] | [9] | [10] | [11]

CCCC[N+]1(C)CCCC1
inactive: [4] | [12] | [6] | [7]

OCCN(CCO)c1cccc(Cl)c1
inactive: [13] | [14] | [3] | [15] | [8]

CC1(C)S[C@@H]2[C@H](NC(=O)[C@H](N)c3ccccc3)C(=O)N2[C@H]1C(=O)O
inactive: [14] | [16] | [4] | [12] | [6] | [7] | [9]

CCCCOC(=O)COc1ccc(Cl)cc1Cl
inactive: [1] | [13] | [15] | [19] | [7] | [8] | [18]

CCCCC(CC)COC(=O)CS (stereo not given)
inactive: [1] | [2] | [19] | [20] | [16] | [6] | [8] | [9]

C[C@H]1C[C@H]2[C@@H]3CCC4=CC(=O)C=C[C@]4(C)[C@@]3(F)[C@@H](O)C[C@]2(C)[C@@]1(O)C(=O)CO
inactive: [19] | [6] | [17] | [9] | [10] | [11]

O=C(OCc1ccccc1)c1ccccc1
not listed: [2] | [7] | [9] | [12] | [15] | [17] | [18] | [20]
inactive: all other assays above

CCCCCCCCCCC1CO1 (stereo not given)
inactive: [14] | [3] | [19] | [6] | [17] | [8]

COC(=O)c1ccccc1
inactive: [14] | [3] | [19] | [4] | [12] | [17] | [7] | [8] | [9]

Cc1ccnc(N)c1
inactive: [1] | [13] | [14] | [19] | [12] | [10] | [11]

C/C=C(\C)C(=O)OCC/C=C\CC
inactive: [1] | [15] | [19] | [4] | [8]

COc1ccccc1OCC(O)CO (stereo not given)
inactive: [14] | [19] | [6] | [17] | [18]

C=C(C)C(=O)OCC1CCCO1 (stereo not given)
not listed: [4] | [7] | [8] | [10] | [11] | [14] | [19] | [20]
inactive: all other assays above

C1=CCC=C1
inactive: [5] | [6]

c1cc[c]([Bi]([c]2ccccc2)[c]2ccccc2)cc1
inactive: [3] | [15] | [12] | [8]
